{"source": "the supplement of paper PMC10105736", "binders": {"B1": {"name": "Gel (protein)", "chain": "MDASGAATMAVLSSLLVFLALSSSLCSAGTLNARPAFPVQSGEIQPSGQNSKQAARRVMHPSFANAGRTPGLEIWRIENFEPVIYPKTNYGKFYTGDSFIVLNTIENKKDKKLSWDVHFWLGLETSTDEAGAAAILTVQLDDLLNGGPVQHREVQDHESQLFLSYFKNGIRYEQGGVGTGFKHVETNAQGETRLFQVKGKRNVRVRQVNLSVSSMNTGDCFILDAGSDIYVYVGSQAKRVEKLKAISAANQIRDQDHNGRARVQIVDDFSTDADKQHFFDVLGSGSADQVPDESTADEDSAFERTDAAAVSLYKVSDASGKLKVDIIGQKPLTQAMLDTRECFILDTGSGIFVWVGKGATQKEKTDAMAKAQEFLRTKKYPAWTQIHRIVEGSESAPFKQYFDTWRDAGMSHSRLIRSALGIGSDELLNDDEIDSVVTQLKKSGGRAFGFMPDHGQNVIETITQYVAKPGSDEIVVSTVPFDEKLPLLGFASYVLTYNYEANNGDTGSLTYVWHGVKASAAARKRAFEEGLVGSKDGLLVQTNQGHEPRHFYKIFKGKLLTSFTALPVTAQLFRIRGTVESDVHASEVAADSSSLASSDAFVLHSGKSHKIYIWNGLGASAFEKQAAVDRFSDYWDDVELEQVEEGAEPDEFWEELNGEGQYDRSLGDDGAPLLESRLFHCHLSSGGFLKVEEVAQYEQEDLDSDDIMLLDAGDEIYLWVGYGVSEEENGKLLDTAKLYFNLEPTARSFDTVSIIRVPQGKEPRVFKRMFPNWDDNYWQNQPSYEDMKQLVIDANNEV"}, "B2": {"name": "GluProRS (protein)", "chain": "MSIKLKANLNNPPISGLATAHLINGTVPVEIVWSKEETSLQFPDNRLLVCHSNNDVLRALARAAPDYKLYGETAIERTQIDHWLSFSLTCEDDISWALSFLDKSIAPVTYLVANKLTIADFALFNEMHSRYEFLAAKGIPQHVQRWYDLITAQPLIQKVLQSLPEDAKVKRSPQSSKEQTPAKTGERKQEGKFVDLPGAEMGKVVVRFPPEASGYLHIGHAKAALLNQYYALAFQGTLIMRFDDTNPAKETVEFENVILGDLEQLQIKPDVFTHTSNYFDLMLDYCVRLIKESKAYVDDTPPEQMKLEREQRVESANRSNSVEKNLSLWEEMVKGSEKGQKYCVRAKIDMSSPNGCMRDPTIYRCKNEPHPRTGTKYKVYPTYDFACPIVDAIENVTHTLRTTEYHDRDDQFYWFIDALKLRKPYIWSYSRLNMTNTVLSKRKLTWFVDSGLVDGWDDPRFPTVRGIIRRGMTVEGLKEFIIAQGSSKSVVFMNWDKIWAFNKKVIDPIAPRYTALEKEKRVIVNVAGAKVERIQVSVHPKDESLGKKTVLLGPRIYIDYVDAEALKEGENATFINWGNILIRKVNKDASGNITSVDAALNLENKDFKKTLKLTWLAVEDDPSAYPPTFCVYFDNIISKAVLGKDEDFKQFIGHKTRDEVPMLGDPELKKCKKGDIIQLQRRGFFKVDVAYAPPSGYTNVPSPIVLFSIPDGHTKDVPTSGLKVNAPDAKATKKASSPVSSSGQASELDSQISQQGDLVRDLKSKKAAKDQIDVAVKKLLALKADYKSATGKDWKPGQTSASSAPVPAASSSSANDAVSVNASIVKQGDLVRDLKGKKASKPEIDAAVKTLLELKAQYKTLTGQDWKPGTVPTTAAPSASAAPSVGVNDSVAQILSQITAQGDKVRELKSAKADKATVDAAVKTLLSLKADYKAATGSDWKPGTTAPAPAAAPVKVKQEKNPDPASVLTVNTLLNKIAQQGDKIRQLKSAKSEKSLVEAEVKLLLALKTDYKSLTGQEWKPGTVAPAPTTVNVIDLTGGDSGSDVGSVLSKIQAQGDKIRKLKSEKAAKNVIDPEVKTLLALKGEYKTLSGKDWTPDAKSEPAVVKKEASPVSMASPAKDELTQEINAQGEKVRAAKGNKAAKEVIDAEVAKLLALKAKYKEVTGTDFPVAGRGGGGGGGSAKKAPKEAQPKPAKPVKKEPAADASGAVKKQTRLGLEATKEDNLPDWYSQVITKGEMIEYYDVSGCYILRQWSFAIWKAIKTWFDAEITRMGVKECYFPIFVSKAVLEKEKTHIADFAPEVAWVTKSGDSDLAEPIAVRPTSETVMYPAYAKWVQSYRDLPIRLNQWNNVVRWEFKQPTPFLRTREFLWQEGHTAFADKEEAAKEVLDILDLYALVYTHLLAIPVVKGRKTEKEKFAGGDYTTTVEAFISASGRAIQGATSHHLGQNFSKMFEIVYEDPETQQKKYVYQNSWGITTRTIGVMIMVHADNQGLVLPPHVACIQAIVVPCGITVNTKDDERAQLLDACKALEKRLVGGGVRCEGDYRDNYSPGWKFNHWELKGVPLRLEVGPKDLKAQQLVAVRRDTVEKITIPLADVEKKIPALLETIHESMLNKAQEDMTSHTKKVTNWTDFCGFLEQKNILLAPFCGEISCEDKIKADSARGEEAEPGAPAMGAKSLCIPFDQPAPIAASDKCINPSCTNKPKFYTLFGRSY"}, "B3": {"name": "Nep3 (protein)", "chain": "MTRYKQTEFTEDDSSSIGGIQLNEATGHTGMQIRYHTARATWNWRSRNKTEKWLLITTFVMAITIFTLLIVLFTDGGSSDATKHVLHVQPHQKDCPSGNELPCLNKHCIFASSEILKSIDVTVDPCDDFYGYSCNQWIKNNPIPEGKSTWGTFGKLEQMNQLIIRNVLEKPAKSFKSDAERKAKVYYESCLDADEHMEKLGAKPMNDLLLQIGGWNVTKSGYNVANWTMGHTLKILHNKYNFNCLFGWAIGEDDKNSSRHVIQIDQGGLTLPTADYYNNKTDNHRKVLNEYIEYMTKVCVLLGANESDARAQMIGVINFEKKLANITIPLEDRRNEEAMYHPMQLRQLSKLAPFLNWTDHFDNAMQMVGRRVTDDEVVVVYAPDFLKNLSDIILKMEQTEEGKITLNNYLVWQAVRTLTSCLSKPFRDAYKGVRKALMGSDGGEEIWRYCVSDTNNVVGFAVGAIFVRQAFHGESKPAAEQMIAEIREAFKMNLQNLTWVDKQTREKAIEKANQISDMIGFPDYILDPVELDKKYAELNITPNAYFENNIQVAIYNLKSNLKRLDQPVNKTNWGMTPQTVNAYYTPTKNQIVFPAGILQTPFFDINNPKSLNFGAMGVVMGHELTHAFDDQGREYDKFGNINRWWDSKSIERFNEKSECIARQYSGYKMNGRTLNGKQTLGENIADNGGLKAAYHAYQRTKSDRDVDILKLPGLNLTHSQLFFVSFAQVWCSSTTDETNLLQMEKDPHSPSQFRVIGTLSNMKEFAEVFQCKPGKRMNPTEKCEVW"}, "B4": {"name": "trbd (protein)", "chain": "MCDTKDDAQKWKCETCTYENYPSSLKCTMCQASKPLLNEDIFRLSPAQESCTVAEEAAAVEVAVMSPTPSSTCYSLQPQSQARQSNVADSEKWPCKVCTYLNWPRSLRCVQCCTKRGGEAIERGKKDMDNEADGDRAGEALQALRISGSEENLANKPVQLIGATASHRLSLSRGIDDATHLNNLANASHNQSQSQHRQPVLQQQMQLQLQPQQQRESSSSAAVPPQQQKQCYVSKWACNSCTYENWPRSIKCSMCGKTREREISGSQNDLHASSSLNSQEENQQQLQQPNVDTVSVNNSFNKKHIYQLGSSETINNCDTLQERQERRQRQIRRQVDWQWLNACLGVVENNYSAVEAYLSCGGNPARSLTSTEIAALNRNSAFDVGHTLIHLAIRFHREEMLPMLLDQISGSGPGIKRVPSYVAPDLAADIRRHFANTLRLRKSGLPCHYVQKHATFALPAEIEELPIPIQEQLYDELLDRDAQKQLETPPPALNWSLEITARLSSRMFVLWNRSAGDCLLDSAMQATWGVFDRDNILRRALADTLHQCGHVFFTRWKEYEMLQASMLHFTLEDSQFEEDWSTLLSLAGQPGSSLEQLHIFALAHILRRPIIVYGVKYVKSFRGEDIGYARFEGVYLPLFWDQNFCTKSPIALGYTRGHFSALVPMEPFTRIDGRRDDVEDVTYLPLMDCELKLLPIHFLTQSEVGNEESMMRQWLDVCVTDGGLLVAQQKLSKRPLLVAQMLEEWLNHYRRIAQVITAPFIRRPQITHYSSDGDSDEE"}, "B5": {"name": "Spt6 (protein)", "chain": "MAEFLDSEAEESEEEEELDVNERKRLKKLKAAVSDSSEEEEDDEERLREELKDLIDDNPIEEDDGSGYDSDGVGSGKKRKKHEDDDLDDRLEDDDYDLIEENLGVKVERRKRFKRLRRIHDNESDGEEQHVDEGLVREQIAEQLFDENDESIGHRSERSHREADDYDDVDTESDADDFIVDDNGRPIAEKKKKRRPIFTDASLQEGQDIFGVDFDYDDFSKYEEDDYEDDSEGDEYDEDLGVGDDTRVKKKKALKKKVVKKTIFDIYEPSELKRGHFTDMDNEIRKTDIPERMQLREVPVTPVPEGSDELDLEAEWIYKYAFCKHTVSEQEKPESREKMRKPPTTVNKIKQTLEFIRNQQLEVPFIAFYRKEYVKPELNIDDLWKVYYYDGIWCQLNERKRKLKVLFEKMRQFQLDTLCADTDQPVPDDVRLILDSDFERLADVQSMEELKDVHMYFLLNYSHELPRMQAEQRRKAIQERREAKARRQAAAAENGDDAAEAIVVPEPEDDDDPELIDYQLKQASNSSPYAVFRKAGICGFAKHFGLTPEQYAENLRDNYQRNEITQESIGPTELAKQYLSPRFMTTDEVIHAAKYVVARQLAQEPLLRKTMREVYFDRARINIRPTKNGMVLIDENSPVYSMKYVAKKPVSDLFGDQFIKLMMAEEEKLLEITFLEEFEGNACANGTPGDYVEESKALYQLDQFAKHVQEWNKLRAECVQLALQKWVIPDLIKELRSTLHEEAQQFVLRSCTGKLYKWLKVAPYKPQLPPDFGYEEWSTLRGIRVLGLAYDPDHSVAAFCAVTTVEGDISDYLRLPNILKRKNSYNLEEKAQKLADLRKLSDFIKMKKPHIVVIGAESRDAQNIQADIKEILHELETSEQFPPIEVEIIDNELAKIYANSKKGESDFKEYPPLLKQAASLARKMQDPLVEYSQLCDADDEILCLRYHPLQERVPREQLLEQLSLQFINRTSEVGLDINLMVQNSRTINLLQYICGLGPRKGQALLKLLKQSNQRLENRTQLVTVCHLGPRVFINCSGFIKIDTSSLGDSTEAYVEVLDGSRVHPETYEWARKMAIDAMEYDDEETNPAGALEEILESPERLKDLDLDAFAVELERQGFGSKSITLYDIRNELSCLYKDYRTPYTKPSAEELFDMLTKETPDSFYVGKCVTAMVTGFTYRRPQGDQLDSANPVRLDSNESWQCPFCHKDDFPELSEVWNHFDANACPGQPSGVRVRLENGLPGFIHIKNLSDRQVRNPEERVRVSQMIHVRIIKIDIDRFSVECSSRTADLKDVNNEWRPRRDNYYDYVTEEQDNRKVSDAKARALKRKIYARRVIAHPSFFNKSYAEVVAMLAEADQGEVALRPSSKSKDHLTATWKVADDIFQHIDVREEGKENDFSLGRSLWIGTEEFEDLDEIIARHIMPMALAARELIQYKYYKPNMVTGDENERDVMEKLLREEKANDPKKIHYFFTASRAMPGKFLLSYLPKTKVRHEYVTVMPEGYRFRGQIFDTVNSLLRWFKEHWLDPTATPASASASNLTPLHLMRPPPTISSSSQTSLGPQAPYSVTGSVTGGTPRSGISSAVGGGGSSAYSITQSITGYGTSGSSAPGAGVSSSHYGSSSTPSFGAINTPYTPSGQTPFMTPYTPHASQTPRYGHNVPSPSSQSSSSQRHHYGSSSGTGSTPRYHDMGGGGGGGVGGGGGSNAYSMQPHHQQRAKENLDWQLANDAWARRRPQQHQSHQSYHAQQQHHHSQQQPHMGMSMNMGITMSLGRGTGGGGGGGYGSTPVNDYSTGGGHNRGMSSKASVRSTPRTNASPHSMNLGDATPLYDEN"}}, "experiment_in_all_cases": "MAPPIT interaction score (arbitrary units); higher = stronger binary interaction signal, active = hit call of the paper", "key": {"CG15369": {"target": "CG15369", "conditions": "MAPPIT configuration: N-N; pair source set: Finley_Y2H"}, "CG32548": {"target": "CG32548", "conditions": "MAPPIT configuration: N-N; pair source set: Finley_Y2H"}, "CG15211": {"target": "CG15211", "conditions": "MAPPIT configuration: N-N; pair source set: screen_2"}, "ReepB": {"target": "ReepB", "conditions": "MAPPIT configuration: N-C; pair source set: screen_3"}, "CG15347": {"target": "CG15347", "conditions": "MAPPIT configuration: N-C; pair source set: screen_3"}, "CG15482": {"target": "CG15482", "conditions": "MAPPIT configuration: N-N; pair source set: screen_1"}, "CG33096": {"target": "CG33096", "conditions": "MAPPIT configuration: N-N; pair source set: Finley_Y2H"}, "CG15514": {"target": "CG15514", "conditions": "MAPPIT configuration: N-N"}}, "note": "Unmarked numbers belong to inactive results.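 How the source made its calls: active = MAPPIT score above the 99th percentile of random reference set scores in the same batch; inactive = at or below it.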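 Further: HEK293T cells with Epo stimulation, STAT-responsive firefly luciferase reporter, fold induction versus unstimulated cells divided by the larger fold induction of two negative controls lacking either bait or prey.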", "data": [{"binder": "B1", "values": [{"measurement": "MAPPIT interaction score", "setting": "CG15369", "result": 0.935}, {"measurement": "MAPPIT interaction score", "setting": "CG32548", "result": 0.0886}]}, {"binder": "B2", "values": [{"measurement": "MAPPIT interaction score", "setting": "CG15211", "result": 0.0202}, {"measurement": "MAPPIT interaction score", "setting": "ReepB", "result": 1.56}]}, {"binder": "B3", "values": [{"measurement": "MAPPIT interaction score", "setting": "CG15347", "result": -1.12}]}, {"binder": "B4", "values": [{"measurement": "MAPPIT interaction score", "setting": "CG15482", "result": -0.138}, {"measurement": "MAPPIT interaction score", "setting": "CG33096", "result": 0.0624}]}, {"binder": "B5", "values": [{"measurement": "MAPPIT interaction score", "setting": "CG15514; pair source set: screen_1", "result": 2.16}, {"measurement": "MAPPIT interaction score", "setting": "CG15514; pair source set: screen_2", "result": 1.63}]}]}
